Laboratory results as given in article PMC7862700, “An all-to-all approach to the identification of sequence-specific readers for epigenetic DNA modifications on cytosine”.

Assays:
Assay in all cases: DAPPL (digital affinity profiling via proximity ligation, sequencing); 10 mM Tris-HCl pH 7.5, 50 mM NaCl, 1 mM DTT, 4% glycerol, room temperature, 30 min; GST-TFs on glutathione beads, 16-mer random dsDNA library, 0.1% formaldehyde crosslink after washing; high values mean tight binding
[1] = target: T1, FEV (Homo sapiens, UniProt Q99581 1-238); details: protein: recombinant; tags: N-terminal GST; dsDNA, one strand shown
T1 sequence: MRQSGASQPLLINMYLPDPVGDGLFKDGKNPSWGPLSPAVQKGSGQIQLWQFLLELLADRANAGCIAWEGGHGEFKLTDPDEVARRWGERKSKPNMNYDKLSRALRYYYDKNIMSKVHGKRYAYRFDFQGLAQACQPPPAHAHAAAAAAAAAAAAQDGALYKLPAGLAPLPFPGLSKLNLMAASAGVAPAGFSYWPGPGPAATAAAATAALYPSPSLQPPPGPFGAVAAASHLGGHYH
Summary of the method: (§1)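 The binding signal reported is, for every hexamer, its read frequency for a factor over its read frequency for the tag-only sample. Reads came from pools of yeast-expressed, GST-fused human transcription factors on glutathione beads, barcoded with DNA and mixed with that sample, which were incubated with 200 nmole of a random double-stranded 16-mer DNA library in Tris/NaCl/DTT/glycerol buffer at room temperature for 30 min. After washing, the pools were crosslinked with 0.1% formaldehyde, proximity-ligated with BsaI/T4 ligase for 1 h at 37 °C, PCR-amplified and sequenced on an Illumina NextSeq500.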

[2] = target: ETV5 (Homo sapiens, UniProt P41161 1-510); details: protein: recombinant; tags: N-terminal GST; dsDNA, one strand shown
Summary of the method: as §1

[3] = target: HSF1 (Homo sapiens, UniProt Q00613 1-529); details: protein: recombinant; tags: N-terminal GST; chain copies: 3; dsDNA, one strand shown
Summary of the method: as §1

[4] = target: T2, SPIC (Homo sapiens, UniProt Q8N5J4 1-248); details: protein: recombinant; tags: N-terminal GST; dsDNA, one strand shown
T2 sequence: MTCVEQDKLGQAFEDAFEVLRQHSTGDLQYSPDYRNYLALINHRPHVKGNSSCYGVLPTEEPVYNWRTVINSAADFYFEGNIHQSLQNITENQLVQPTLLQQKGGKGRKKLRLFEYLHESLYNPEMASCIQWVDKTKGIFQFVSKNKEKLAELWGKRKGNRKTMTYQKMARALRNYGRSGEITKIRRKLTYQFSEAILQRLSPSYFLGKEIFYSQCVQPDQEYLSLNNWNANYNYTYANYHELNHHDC
Summary of the method: as §1

[5] = target: ELF4 (Homo sapiens, UniProt Q99607 1-663); details: protein: recombinant; tags: N-terminal GST; dsDNA, one strand shown
Summary of the method: as §1

[6] = target: T3, ELK4 (Homo sapiens, UniProt P28324-2 1-405); details: protein: recombinant; tags: N-terminal GST; dsDNA, one strand shown
T3 sequence: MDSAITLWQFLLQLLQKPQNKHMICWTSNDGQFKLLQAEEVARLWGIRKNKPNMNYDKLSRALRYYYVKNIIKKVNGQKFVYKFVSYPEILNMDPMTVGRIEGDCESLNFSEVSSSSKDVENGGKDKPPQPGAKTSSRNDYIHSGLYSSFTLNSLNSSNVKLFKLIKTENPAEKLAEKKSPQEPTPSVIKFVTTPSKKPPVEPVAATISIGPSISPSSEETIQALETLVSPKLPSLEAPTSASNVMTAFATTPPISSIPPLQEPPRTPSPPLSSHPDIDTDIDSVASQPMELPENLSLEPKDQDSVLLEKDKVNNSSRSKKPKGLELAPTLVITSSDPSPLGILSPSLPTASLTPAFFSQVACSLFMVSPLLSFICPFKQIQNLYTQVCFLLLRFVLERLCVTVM
Summary of the method: as §1

[7] = target: T4, ETV2 (Homo sapiens, UniProt O00321 1-342); details: protein: recombinant; tags: N-terminal GST; dsDNA, one strand shown
T4 sequence: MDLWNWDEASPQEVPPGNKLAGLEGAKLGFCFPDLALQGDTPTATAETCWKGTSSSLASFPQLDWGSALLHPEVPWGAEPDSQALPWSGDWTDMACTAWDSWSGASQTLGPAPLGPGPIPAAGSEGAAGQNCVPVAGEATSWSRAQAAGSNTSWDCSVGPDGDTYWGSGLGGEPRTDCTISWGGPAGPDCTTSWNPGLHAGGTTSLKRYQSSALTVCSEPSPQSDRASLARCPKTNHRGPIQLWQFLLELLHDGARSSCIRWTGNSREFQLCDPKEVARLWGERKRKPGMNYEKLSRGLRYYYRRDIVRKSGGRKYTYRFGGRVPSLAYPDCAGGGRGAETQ
Summary of the method: as §1

[8] = target: T5, ELF3 (Homo sapiens, UniProt P78545 1-371); details: protein: recombinant; tags: N-terminal GST; dsDNA, one strand shown
T5 sequence: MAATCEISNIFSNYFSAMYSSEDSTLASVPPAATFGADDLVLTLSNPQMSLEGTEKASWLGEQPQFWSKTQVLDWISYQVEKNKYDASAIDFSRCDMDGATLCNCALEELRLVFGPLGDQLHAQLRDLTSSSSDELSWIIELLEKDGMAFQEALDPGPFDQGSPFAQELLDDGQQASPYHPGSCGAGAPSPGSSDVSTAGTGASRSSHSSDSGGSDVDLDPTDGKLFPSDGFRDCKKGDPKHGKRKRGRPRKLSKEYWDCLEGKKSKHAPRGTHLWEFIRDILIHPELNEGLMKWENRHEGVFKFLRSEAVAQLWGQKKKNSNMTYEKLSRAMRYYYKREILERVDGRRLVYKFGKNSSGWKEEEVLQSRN
Summary of the method: as §1

[9] = target: CRX (Homo sapiens, UniProt O43186 1-299); details: protein: recombinant; tags: N-terminal GST; dsDNA, one strand shown
Summary of the method: as §1

[10] = target: ETV1 (Homo sapiens, UniProt P50549 1-477); details: protein: recombinant; tags: N-terminal GST; dsDNA, one strand shown
Summary of the method: as §1

[11] = target: T6, ERF (Homo sapiens, UniProt P50548 1-548); details: protein: recombinant; tags: N-terminal GST; dsDNA, one strand shown
T6 sequence: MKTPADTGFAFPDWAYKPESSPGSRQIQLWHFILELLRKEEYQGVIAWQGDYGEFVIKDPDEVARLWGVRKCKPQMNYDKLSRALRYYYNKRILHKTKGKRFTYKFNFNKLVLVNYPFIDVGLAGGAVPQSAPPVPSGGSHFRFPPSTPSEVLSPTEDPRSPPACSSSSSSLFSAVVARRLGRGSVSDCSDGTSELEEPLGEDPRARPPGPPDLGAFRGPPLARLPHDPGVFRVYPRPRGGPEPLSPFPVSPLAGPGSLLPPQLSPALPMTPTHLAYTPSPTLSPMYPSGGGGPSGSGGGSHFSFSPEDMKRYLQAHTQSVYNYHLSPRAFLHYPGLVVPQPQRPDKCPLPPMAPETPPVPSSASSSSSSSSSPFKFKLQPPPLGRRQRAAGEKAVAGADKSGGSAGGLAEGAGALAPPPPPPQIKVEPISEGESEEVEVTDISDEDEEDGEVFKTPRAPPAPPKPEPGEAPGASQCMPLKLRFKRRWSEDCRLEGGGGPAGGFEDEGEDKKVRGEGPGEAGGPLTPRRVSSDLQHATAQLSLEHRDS
Summary of the method: as §1

[12] = target: T7, ETV3L (Homo sapiens, UniProt Q6ZN32 1-361); details: protein: recombinant; tags: N-terminal GST; dsDNA, one strand shown
T7 sequence: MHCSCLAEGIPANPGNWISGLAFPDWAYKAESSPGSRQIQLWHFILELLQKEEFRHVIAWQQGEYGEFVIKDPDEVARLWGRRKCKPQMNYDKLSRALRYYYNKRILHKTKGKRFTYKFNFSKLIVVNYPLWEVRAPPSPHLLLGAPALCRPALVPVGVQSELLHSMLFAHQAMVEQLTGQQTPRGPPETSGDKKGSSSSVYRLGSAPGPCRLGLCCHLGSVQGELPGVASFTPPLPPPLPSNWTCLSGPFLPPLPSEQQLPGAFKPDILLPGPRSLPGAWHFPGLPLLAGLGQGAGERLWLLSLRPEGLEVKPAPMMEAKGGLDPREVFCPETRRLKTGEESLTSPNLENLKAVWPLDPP
Summary of the method: as §1

[13] = target: T8, ETS2 (Homo sapiens, UniProt P15036 1-469); details: protein: recombinant; tags: N-terminal GST; dsDNA, one strand shown
T8 sequence: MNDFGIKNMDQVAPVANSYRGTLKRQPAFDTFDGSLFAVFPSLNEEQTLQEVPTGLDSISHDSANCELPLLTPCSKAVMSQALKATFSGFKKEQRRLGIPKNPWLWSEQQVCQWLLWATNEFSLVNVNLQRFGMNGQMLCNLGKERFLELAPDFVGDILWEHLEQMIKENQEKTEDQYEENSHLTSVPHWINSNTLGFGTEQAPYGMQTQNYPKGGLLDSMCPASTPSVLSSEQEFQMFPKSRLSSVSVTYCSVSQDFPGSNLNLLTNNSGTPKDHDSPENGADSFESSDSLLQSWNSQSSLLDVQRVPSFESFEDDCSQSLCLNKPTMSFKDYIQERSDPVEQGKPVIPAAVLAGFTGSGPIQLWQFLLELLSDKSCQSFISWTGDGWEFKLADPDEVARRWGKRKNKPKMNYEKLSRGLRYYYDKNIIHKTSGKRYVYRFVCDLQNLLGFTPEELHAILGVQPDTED
Summary of the method: as §1

[14] = target: T9, SPDEF (Homo sapiens, UniProt O95238 1-335); details: protein: recombinant; tags: N-terminal GST; dsDNA, one strand shown
T9 sequence: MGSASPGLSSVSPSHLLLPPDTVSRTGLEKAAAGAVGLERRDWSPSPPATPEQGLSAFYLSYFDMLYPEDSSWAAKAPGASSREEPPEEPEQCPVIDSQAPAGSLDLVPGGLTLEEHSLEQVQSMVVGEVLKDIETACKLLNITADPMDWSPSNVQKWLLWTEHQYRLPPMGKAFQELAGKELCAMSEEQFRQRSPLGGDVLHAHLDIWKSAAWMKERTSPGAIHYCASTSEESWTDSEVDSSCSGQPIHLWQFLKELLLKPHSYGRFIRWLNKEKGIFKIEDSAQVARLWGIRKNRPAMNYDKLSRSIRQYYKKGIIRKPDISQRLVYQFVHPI
Summary of the method: as §1

[15] = target: T10, ETV7 (Homo sapiens, UniProt Q9Y603 1-341); details: protein: recombinant; tags: N-terminal GST; dsDNA, one strand shown
T10 sequence: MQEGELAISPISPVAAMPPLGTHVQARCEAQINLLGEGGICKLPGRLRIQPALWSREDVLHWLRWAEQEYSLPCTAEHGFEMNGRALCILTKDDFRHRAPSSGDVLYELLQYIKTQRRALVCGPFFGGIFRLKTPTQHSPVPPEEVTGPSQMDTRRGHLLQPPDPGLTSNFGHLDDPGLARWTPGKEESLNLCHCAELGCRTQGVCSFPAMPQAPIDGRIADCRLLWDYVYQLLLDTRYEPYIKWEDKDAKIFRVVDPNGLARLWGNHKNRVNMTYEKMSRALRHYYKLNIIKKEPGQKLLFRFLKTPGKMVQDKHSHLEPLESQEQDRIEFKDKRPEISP
Summary of the method: as §1

[16] = target: T11, ELF5 (Homo sapiens, UniProt Q9UKW6-2 1-255); details: protein: recombinant; tags: N-terminal GST; dsDNA, one strand shown
T11 sequence: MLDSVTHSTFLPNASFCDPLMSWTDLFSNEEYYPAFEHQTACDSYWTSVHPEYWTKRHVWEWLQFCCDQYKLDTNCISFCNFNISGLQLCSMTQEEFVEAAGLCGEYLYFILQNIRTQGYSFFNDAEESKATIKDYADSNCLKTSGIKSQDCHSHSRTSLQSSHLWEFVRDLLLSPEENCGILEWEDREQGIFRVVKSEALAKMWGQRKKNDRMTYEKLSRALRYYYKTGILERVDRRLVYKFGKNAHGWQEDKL
Summary of the method: as §1

[17] = target: T12, ETV3 (Homo sapiens, UniProt P41162-2 1-143); details: protein: recombinant; tags: N-terminal GST; dsDNA, one strand shown
T12 sequence: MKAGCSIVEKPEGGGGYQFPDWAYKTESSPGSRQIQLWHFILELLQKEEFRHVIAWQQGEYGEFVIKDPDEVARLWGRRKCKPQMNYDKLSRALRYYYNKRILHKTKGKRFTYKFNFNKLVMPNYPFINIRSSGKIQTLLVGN
Summary of the method: as §1

[18] = target: ETV6 (Homo sapiens, UniProt P41212 1-452); details: protein: recombinant; tags: N-terminal GST; dsDNA, one strand shown
Summary of the method: as §1

Chain of HSF1 (Q00613 whole entry): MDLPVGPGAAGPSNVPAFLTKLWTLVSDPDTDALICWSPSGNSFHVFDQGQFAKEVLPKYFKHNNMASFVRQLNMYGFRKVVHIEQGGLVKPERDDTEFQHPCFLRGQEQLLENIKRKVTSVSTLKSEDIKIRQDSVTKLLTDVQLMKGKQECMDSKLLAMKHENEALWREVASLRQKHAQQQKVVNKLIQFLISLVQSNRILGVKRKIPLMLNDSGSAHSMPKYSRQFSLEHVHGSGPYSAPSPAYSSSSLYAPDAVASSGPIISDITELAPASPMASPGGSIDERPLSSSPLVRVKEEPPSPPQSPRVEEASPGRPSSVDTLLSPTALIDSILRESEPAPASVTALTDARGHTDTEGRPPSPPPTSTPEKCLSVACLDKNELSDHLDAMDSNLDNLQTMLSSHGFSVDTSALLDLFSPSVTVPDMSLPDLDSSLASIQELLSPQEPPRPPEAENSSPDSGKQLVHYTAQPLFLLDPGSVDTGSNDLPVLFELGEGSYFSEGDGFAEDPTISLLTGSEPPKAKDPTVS
Chain of CRX (O43186 whole entry): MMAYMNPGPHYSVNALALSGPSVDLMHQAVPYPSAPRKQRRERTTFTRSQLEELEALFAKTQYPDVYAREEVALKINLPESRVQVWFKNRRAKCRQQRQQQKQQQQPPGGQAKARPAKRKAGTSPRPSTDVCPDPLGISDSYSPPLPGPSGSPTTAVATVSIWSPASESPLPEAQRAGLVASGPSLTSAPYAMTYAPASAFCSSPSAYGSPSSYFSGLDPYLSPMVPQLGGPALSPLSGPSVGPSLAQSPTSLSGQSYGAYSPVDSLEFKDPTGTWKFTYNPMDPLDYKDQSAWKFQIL
Chain of ELF4 (Q99607 whole entry): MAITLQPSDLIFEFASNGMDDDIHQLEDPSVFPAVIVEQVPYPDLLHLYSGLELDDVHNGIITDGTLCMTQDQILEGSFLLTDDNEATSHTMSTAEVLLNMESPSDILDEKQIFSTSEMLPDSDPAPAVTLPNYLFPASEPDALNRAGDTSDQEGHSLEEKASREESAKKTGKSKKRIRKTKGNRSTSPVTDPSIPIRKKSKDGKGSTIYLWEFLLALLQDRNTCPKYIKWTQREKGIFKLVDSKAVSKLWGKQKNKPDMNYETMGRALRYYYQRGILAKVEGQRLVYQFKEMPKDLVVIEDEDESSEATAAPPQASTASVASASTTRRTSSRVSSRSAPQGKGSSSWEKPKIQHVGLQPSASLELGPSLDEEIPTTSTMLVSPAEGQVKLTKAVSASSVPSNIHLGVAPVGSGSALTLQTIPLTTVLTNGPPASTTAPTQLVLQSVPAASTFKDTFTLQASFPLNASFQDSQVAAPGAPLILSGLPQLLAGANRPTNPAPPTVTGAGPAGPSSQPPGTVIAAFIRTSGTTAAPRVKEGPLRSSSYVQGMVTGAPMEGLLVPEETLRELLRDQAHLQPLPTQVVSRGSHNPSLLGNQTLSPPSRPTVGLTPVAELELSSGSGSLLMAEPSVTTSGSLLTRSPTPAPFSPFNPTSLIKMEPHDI
Chain of ETV6 (P41212 whole entry): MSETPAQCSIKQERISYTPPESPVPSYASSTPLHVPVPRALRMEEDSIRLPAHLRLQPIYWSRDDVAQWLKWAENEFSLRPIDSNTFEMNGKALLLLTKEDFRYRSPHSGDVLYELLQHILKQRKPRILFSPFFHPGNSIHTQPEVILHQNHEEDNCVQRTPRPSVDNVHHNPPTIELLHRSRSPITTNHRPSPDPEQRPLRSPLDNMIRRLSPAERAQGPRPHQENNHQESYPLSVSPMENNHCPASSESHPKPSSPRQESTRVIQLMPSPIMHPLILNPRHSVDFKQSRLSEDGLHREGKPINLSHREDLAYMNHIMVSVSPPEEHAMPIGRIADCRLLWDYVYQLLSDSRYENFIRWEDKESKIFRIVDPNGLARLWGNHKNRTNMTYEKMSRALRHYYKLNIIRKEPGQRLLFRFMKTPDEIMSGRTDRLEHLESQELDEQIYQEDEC
Chain of ETV1 (P50549 whole entry): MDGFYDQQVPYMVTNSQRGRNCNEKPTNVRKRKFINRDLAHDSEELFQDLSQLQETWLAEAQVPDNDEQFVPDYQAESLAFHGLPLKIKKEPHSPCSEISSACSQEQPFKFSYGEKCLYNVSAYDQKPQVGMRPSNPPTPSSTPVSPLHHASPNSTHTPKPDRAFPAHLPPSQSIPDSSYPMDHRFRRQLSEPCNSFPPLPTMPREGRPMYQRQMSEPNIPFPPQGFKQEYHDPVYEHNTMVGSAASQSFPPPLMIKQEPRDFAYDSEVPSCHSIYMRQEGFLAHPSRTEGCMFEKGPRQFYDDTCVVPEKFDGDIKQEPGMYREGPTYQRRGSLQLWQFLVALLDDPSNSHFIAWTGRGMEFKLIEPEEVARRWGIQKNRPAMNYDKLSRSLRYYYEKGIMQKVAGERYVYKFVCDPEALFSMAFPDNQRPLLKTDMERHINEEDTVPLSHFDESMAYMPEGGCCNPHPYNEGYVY
Chain of ETV5 (P41161 whole entry): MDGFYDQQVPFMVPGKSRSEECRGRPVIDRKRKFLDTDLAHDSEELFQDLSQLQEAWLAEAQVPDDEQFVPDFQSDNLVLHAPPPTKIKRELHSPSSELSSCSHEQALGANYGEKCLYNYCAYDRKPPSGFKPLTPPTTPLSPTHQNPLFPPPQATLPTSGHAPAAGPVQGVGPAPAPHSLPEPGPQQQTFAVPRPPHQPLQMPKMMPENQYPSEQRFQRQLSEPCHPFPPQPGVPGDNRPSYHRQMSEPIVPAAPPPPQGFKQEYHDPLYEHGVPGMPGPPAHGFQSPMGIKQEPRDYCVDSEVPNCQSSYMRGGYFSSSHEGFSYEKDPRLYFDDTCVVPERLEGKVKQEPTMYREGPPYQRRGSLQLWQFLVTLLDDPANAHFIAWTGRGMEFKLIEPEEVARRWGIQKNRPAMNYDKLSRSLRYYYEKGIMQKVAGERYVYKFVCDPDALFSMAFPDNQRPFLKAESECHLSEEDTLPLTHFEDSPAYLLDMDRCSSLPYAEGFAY

Sequence: TTACAC
- binding signal [1]: 1.24 fold enrichment (6-mer frequency, TF over GST control)
- binding signal [2]: 1.23 fold enrichment (6-mer frequency, TF over GST control)
- binding signal [3]: 1.35 fold enrichment (6-mer frequency, TF over GST control)
- binding signal [4]: 1.17 fold enrichment (6-mer frequency, TF over GST control)
- binding signal [5]: 1.21 fold enrichment (6-mer frequency, TF over GST control)
- binding signal [6]: 1.25 fold enrichment (6-mer frequency, TF over GST control)
- binding signal [7]: 1.16 fold enrichment (6-mer frequency, TF over GST control)
- binding signal [8]: 1.2 fold enrichment (6-mer frequency, TF over GST control)
- binding signal [9]: 1.73 fold enrichment (6-mer frequency, TF over GST control)
- binding signal [10]: 1.27 fold enrichment (6-mer frequency, TF over GST control)
- binding signal [11]: 1.2 fold enrichment (6-mer frequency, TF over GST control)
- binding signal [12]: 1.15 fold enrichment (6-mer frequency, TF over GST control)
- binding signal [13]: 1.22 fold enrichment (6-mer frequency, TF over GST control)
- binding signal [14]: 1.23 fold enrichment (6-mer frequency, TF over GST control)
- binding signal [15]: 1.19 fold enrichment (6-mer frequency, TF over GST control)
- binding signal [16]: 1.19 fold enrichment (6-mer frequency, TF over GST control)
- binding signal [17]: 1.15 fold enrichment (6-mer frequency, TF over GST control)
- binding signal [18]: 1.2 fold enrichment (6-mer frequency, TF over GST control)
